# From the supplement of paper PMC8728848
# This excerpt belongs to a sample that is enriched for the strongest signals.
# B1: Clec39 (Caenorhabditis elegans) (protein)
# chain: MTSFYDNSSSSSKPVPLKTSRAQKIQILIFDNWKLILYGAISTLILVLAIMFSTLFFALPAANCDENSEPTKYYTTNAEITTTITTTNQKTTSTASSHLTTISSSATQIYSESSSSSTSQSTFTQSPPEISTTTIAPSDFSCQHGFTLVNNKCWKLVTSNQARPDADKICNGYGGATLFSIKSEQDNRAMIHFVKGQDIDFLWSGLLCSAGEPISCIWDIENGSTANYSNFADGFPNIVYGNCVYFITSGDEAGQWGNEQCGQVMNFVCELPATFQGKDGCKNNYEKSCYLRFDLNLTVPQAQNFCLEKCANLVSIHSANEVRFIMTIYDFIGEILIGALAPAQDFIYWLDGTPANYNNLKFFYNSTCVHMTVAPGMQNVGKWFTRFCTETGKFLCKRSIKNSCT
# Experiments:
# Assay in all cases: glycan array binding signal (z-score within array); higher = stronger binding
# Conditions in all cases: glycan notation: IUPAC condensed, linker removed
# [1] = target: Fuc(a1-2)Gal(b1-3)GlcNAc(b1-2)Man(a1-3)[Fuc(a1-2)Gal(b1-3)GlcNAc(b1-2)Man(a1-6)]Man(b1-4)GlcNAc(b1-4)GlcNAc
# How it was run: (§1)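 Columns mapping to the same glycan were averaged after glycan names were converted to IUPAC-condensed notation. The data come from 3228 arrays in the Consortium for Functional Glycomics database, limited to those with an available protein sequence. Binding is reported as a within-array Z-score averaged across arrays of one protein sequence and across linkers.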
# [2] = target: Fuc(a1-2)Gal(b1-3)GlcNAc(b1-3)GalNAc
# How it was run: as §1
# [3] = target: Fuc(a1-2)Gal(b1-4)GlcNAc6S
# How it was run: as §1
# [4] = target: Fuc(a1-2)Gal(b1-4)[Fuc(a1-3)]GlcNAc
# How it was run: as §1
# [5] = target: Fuc(a1-2)Gal(b1-4)[Fuc(a1-3)]GlcNAc(b1-2)[Fuc(a1-2)Gal(b1-4)[Fuc(a1-3)]GlcNAc(b1-4)]Man(a1-3)[Fuc(a1-2)Gal(b1-4)[Fuc(a1-3)]GlcNAc(b1-2)Man(a1-6)]Man(b1-4)GlcNAc(b1-4)GlcNAc
# How it was run: as §1
# [6] = target: Fuc(a1-2)[Gal(a1-3)]Gal(b1-3)GlcNAc
# How it was run: as §1
# [7] = target: Fuc(a1-2)[Gal(a1-3)]Gal(b1-4)GlcNAc(b1-2)Man(a1-3)[Fuc(a1-2)[Gal(a1-3)]Gal(b1-4)GlcNAc(b1-2)Man(a1-6)]Man(b1-4)GlcNAc(b1-4)GlcNAc
# How it was run: as §1
# [8] = target: Fuc(a1-2)[GalNAc(a1-3)]Gal(b1-4)Glc
# How it was run: as §1
# [9] = target: Fuc(a1-2)[GalNAc(a1-3)]Gal(b1-4)GlcNAc(b1-3)GalNAc
# How it was run: as §1
# [10] = target: Fuc(a1-3)[Gal(b1-4)]GlcNAc(b1-2)Man(a1-3)[Fuc(a1-3)[Gal(b1-4)]GlcNAc(b1-2)Man(a1-6)]Man(b1-4)GlcNAc(b1-4)[Fuc(a1-6)]GlcNAc
# How it was run: as §1
# [11] = target: Gal(a1-3)Gal(b1-3)GlcNAc(b1-3)GalNAc
# How it was run: as §1
# [12] = target: Gal(b1-3)GlcNAc(a1-3)Gal(b1-4)GlcNAc
# How it was run: as §1
# [13] = target: Gal(b1-3)GlcNAc(b1-3)Gal(b1-4)[Fuc(a1-3)]GlcNAc
# How it was run: as §1
# [14] = target: Gal(b1-3)GlcNAc(b1-3)Gal(b1-4)[Fuc(a1-3)]GlcNAc(b1-6)[Gal(b1-3)GlcNAc(b1-3)]Gal(b1-4)Glc
# How it was run: as §1
# [15] = target: Gal(b1-3)GlcNAc(b1-3)GalNAc
# How it was run: as §1
# [16] = target: Gal(b1-4)GlcNAc(b1-3)Gal(b1-3)GlcNAc
# How it was run: as §1
# [17] = target: Gal(b1-4)GlcNAc(b1-3)Gal(b1-4)GlcNAc(b1-2)[Gal(b1-4)GlcNAc(b1-3)Gal(b1-4)GlcNAc(b1-6)]Man(a1-6)[Gal(b1-4)GlcNAc(b1-3)Gal(b1-4)GlcNAc(b1-2)Man(a1-3)]Man(b1-4)GlcNAc(b1-4)[Fuc(a1-6)]GlcNAc
# How it was run: as §1
# [18] = target: Gal(b1-4)GlcNAc(b1-3)Gal(b1-4)GlcNAc(b1-3)Gal(b1-4)GlcNAc(b1-3)Gal(b1-4)GlcNAc(b1-3)Gal(b1-4)GlcNAc(b1-2)Man(a1-3)[Gal(b1-4)GlcNAc(b1-3)Gal(b1-4)GlcNAc(b1-3)Gal(b1-4)GlcNAc(b1-3)Gal(b1-4)GlcNAc(b1-3)Gal(b1-4)GlcNAc(b1-2)Man(a1-6)]Man(b1-4)GlcNAc(b1-4)GlcNAc
# How it was run: as §1
# [19] = target: Gal(b1-4)GlcNAc(b1-3)Gal(b1-4)GlcNAc(b1-6)[Gal(b1-3)]GalNAc
# How it was run: as §1
# [20] = target: Gal(b1-4)GlcNAc(b1-6)[Gal(b1-4)GlcNAc(b1-3)]GalNAc
# How it was run: as §1
# [21] = target: Gal3S(b1-3)GlcNAc
# How it was run: as §1
# [22] = target: Gal3S(b1-4)Glc6S
# How it was run: as §1
# [23] = target: Gal6S(b1-4)Glc6S
# How it was run: as §1
# [24] = target: GalNAc(b1-3)Gal(a1-4)Gal(b1-4)GlcNAc
# How it was run: as §1
# [25] = target: GalNAc(b1-3)GlcNAc
# How it was run: as §1
# [26] = target: GalNAc3S(b1-4)[Fuc(a1-3)]GlcNAc
# How it was run: as §1
# [27] = target: GlcNAc(a1-4)Gal(b1-4)GlcNAc(b1-3)Gal(b1-4)[Fuc(a1-3)]GlcNAc(b1-3)Gal(b1-4)[Fuc(a1-3)]GlcNAc
# How it was run: as §1
# [28] = target: GlcNAc(b1-2)[GlcNAc(b1-4)]Man(a1-3)[GlcNAc(b1-2)Man(a1-6)]Man(b1-4)GlcNAc(b1-4)GlcNAc
# How it was run: as §1
# [29] = target: GlcNAc(b1-2)[GlcNAc(b1-4)]Man(a1-3)[GlcNAc(b1-4)][GlcNAc(b1-2)Man(a1-6)]Man(b1-4)GlcNAc(b1-4)GlcNAc
# How it was run: as §1
# [30] = target: GlcNAc(b1-3)Gal(b1-4)GlcNAc(b1-3)Gal(b1-4)GlcNAc(b1-2)Man(a1-3)[GlcNAc(b1-3)Gal(b1-4)GlcNAc(b1-3)Gal(b1-4)GlcNAc(b1-2)Man(a1-6)]Man(b1-4)GlcNAc(b1-4)GlcNAc
# How it was run: as §1
# [31] = target: GlcNAc(b1-3)Gal(b1-4)GlcNAc(b1-3)Gal(b1-4)GlcNAc(b1-3)Gal(b1-4)GlcNAc(b1-2)Man(a1-3)[GlcNAc(b1-3)Gal(b1-4)GlcNAc(b1-3)Gal(b1-4)GlcNAc(b1-3)Gal(b1-4)GlcNAc(b1-2)Man(a1-6)]Man(b1-4)GlcNAc(b1-4)GlcNAc
# How it was run: as §1
# [32] = target: GlcNAc(b1-3)[GlcNAc(b1-4)][GlcNAc(b1-6)]GlcNAc
# How it was run: as §1
# [33] = target: Kdn(a2-6)Gal(b1-4)GlcNAc
# How it was run: as §1
# [34] = target: Man(a1-2)Man(a1-3)[Man(a1-2)Man(a1-6)]Man
# How it was run: as §1
# [35] = target: Man(a1-2)Man(a1-3)[Man(a1-2)Man(a1-6)]Man(a1-6)[Man(a1-2)Man(a1-2)Man(a1-3)]Man
# How it was run: as §1
# [36] = target: Man(a1-3)[Man(a1-6)]Man
# How it was run: as §1
# [37] = target: Neu5Ac(a2-3)Gal(b1-3)GlcNAc(b1-2)[Neu5Ac(a2-3)Gal(b1-3)GlcNAc(b1-4)]Man(a1-6)[Neu5Ac(a2-3)Gal(b1-3)GlcNAc(b1-2)Man(a1-3)]Man(b1-4)GlcNAc(b1-4)GlcNAc
# How it was run: as §1
# [38] = target: Neu5Ac(a2-3)Gal(b1-3)GlcNAc(b1-3)Gal(b1-3)GlcNAc
# How it was run: as §1
# [39] = target: Neu5Ac(a2-3)Gal(b1-4)GlcNAc(b1-2)Man(a1-3)[GlcNAc(b1-4)][Neu5Ac(a2-3)Gal(b1-4)GlcNAc(b1-2)Man(a1-6)]Man(b1-4)GlcNAc(b1-4)GlcNAc
# How it was run: as §1
# [40] = target: Neu5Ac(a2-3)Gal(b1-4)GlcNAc(b1-2)Man(a1-3)[Neu5Ac(a2-6)Gal(b1-4)GlcNAc(b1-2)Man(a1-6)]Man(b1-4)GlcNAc(b1-4)GlcNAc
# How it was run: as §1
# [41] = target: Neu5Ac(a2-3)Gal(b1-4)GlcNAc(b1-3)Gal(b1-4)GlcNAc(b1-3)[Neu5Ac(a2-3)Gal(b1-4)GlcNAc(b1-3)Gal(b1-4)GlcNAc(b1-6)]GalNAc
# How it was run: as §1
# [42] = target: Neu5Ac(a2-3)Gal(b1-4)[Fuc(a1-3)]GlcNAc(b1-3)GalNAc
# How it was run: as §1
# [43] = target: Neu5Ac(a2-3)Gal6S(b1-4)[Fuc(a1-3)]GlcNAc
# How it was run: as §1
# [44] = target: Neu5Ac(a2-6)Gal(b1-4)GlcNAc
# How it was run: as §1
# [45] = target: Neu5Ac(a2-6)Gal(b1-4)GlcNAc(b1-2)Man(a1-3)[Gal(b1-4)GlcNAc(b1-2)Man(a1-6)]Man(b1-4)GlcNAc(b1-4)GlcNAc
# How it was run: as §1
# [46] = target: Neu5Ac(a2-6)Gal(b1-4)GlcNAc(b1-2)Man(a1-3)[GlcNAc(b1-2)Man(a1-6)]Man(b1-4)GlcNAc(b1-4)GlcNAc
# How it was run: as §1
# [47] = target: Neu5Ac(a2-6)Gal(b1-4)GlcNAc(b1-2)Man(a1-3)[Neu5Ac(a2-3)Gal(b1-4)GlcNAc(b1-2)Man(a1-6)]Man(b1-4)GlcNAc(b1-4)GlcNAc
# How it was run: as §1
# [48] = target: Neu5Ac(a2-6)Gal(b1-4)GlcNAc(b1-6)GalNAc
# How it was run: as §1
# [49] = target: Neu5Ac(a2-8)Neu5Ac(a2-3)Gal(b1-3)GalNAc(b1-4)[Neu5Ac(a2-8)Neu5Ac(a2-3)]Gal(b1-4)Glc
# How it was run: as §1
# [50] = target: Neu5Ac(a2-8)Neu5Ac(a2-8)Neu5Ac(a2-3)[Gal(b1-3)GalNAc(b1-4)]Gal(b1-4)Glc
# How it was run: as §1
# [51] = target: Neu5Ac(b2-6)Gal(b1-4)GlcNAc
# How it was run: as §1
# [52] = target: Neu5Gc(a2-3)Gal(b1-3)[Fuc(a1-4)]GlcNAc
# How it was run: as §1
binder,measurement,setting,value
B1,glycan array binding signal (z-score),[1],2.06
same,glycan array binding signal (z-score),[2],1.86
same,glycan array binding signal (z-score),[3],-0.018
same,glycan array binding signal (z-score),[4],0.187
same,glycan array binding signal (z-score),[5],3.52
same,glycan array binding signal (z-score),[6],-0.274
same,glycan array binding signal (z-score),[7],3.03
same,glycan array binding signal (z-score),[8],2.18
same,glycan array binding signal (z-score),[9],-0.527
same,glycan array binding signal (z-score),[10],4.38
same,glycan array binding signal (z-score),[11],-0.178
same,glycan array binding signal (z-score),[12],-0.68
same,glycan array binding signal (z-score),[13],-0.715
same,glycan array binding signal (z-score),[14],0.976
same,glycan array binding signal (z-score),[15],-0.666
same,glycan array binding signal (z-score),[16],-0.657
same,glycan array binding signal (z-score),[17],0.173
same,glycan array binding signal (z-score),[18],3.63
same,glycan array binding signal (z-score),[19],0.593
same,glycan array binding signal (z-score),[20],5.43
same,glycan array binding signal (z-score),[21],-0.524
same,glycan array binding signal (z-score),[22],0.293
same,glycan array binding signal (z-score),[23],2
same,glycan array binding signal (z-score),[24],1.49
same,glycan array binding signal (z-score),[25],-0.927
same,glycan array binding signal (z-score),[26],1.07
same,glycan array binding signal (z-score),[27],3.59
same,glycan array binding signal (z-score),[28],0.095
same,glycan array binding signal (z-score),[29],0.673
same,glycan array binding signal (z-score),[30],0.778
same,glycan array binding signal (z-score),[31],-0.221
same,glycan array binding signal (z-score),[32],0.102
same,glycan array binding signal (z-score),[33],0.204
same,glycan array binding signal (z-score),[34],-0.005
same,glycan array binding signal (z-score),[35],0.088
same,glycan array binding signal (z-score),[36],0.047
same,glycan array binding signal (z-score),[37],0.47
same,glycan array binding signal (z-score),[38],-0.142
same,glycan array binding signal (z-score),[39],1.43
same,glycan array binding signal (z-score),[40],2.22
same,glycan array binding signal (z-score),[41],-0.101
same,glycan array binding signal (z-score),[42],4.34
same,glycan array binding signal (z-score),[43],-1.24
same,glycan array binding signal (z-score),[44],-1.22
same,glycan array binding signal (z-score),[45],0.815
same,glycan array binding signal (z-score),[46],0.613
same,glycan array binding signal (z-score),[47],-0.493
same,glycan array binding signal (z-score),[48],-0.055
same,glycan array binding signal (z-score),[49],1.4
same,glycan array binding signal (z-score),[50],0.076
same,glycan array binding signal (z-score),[51],-0.632
same,glycan array binding signal (z-score),[52],1.01
